The source of these data is ChEMBL document CHEMBL5606460, “ASAP - DENV-2 NS2B-NS3 protease fluorescence single point” (2024).

Among all 2,000 compounds or so, about 110 (5.5%) showed an effect of 50% or more. This excerpt belongs to a sample that is enriched for strong results.

The target in this experiment is Genome polyprotein (dengue virus type 2) (UniProt P29990).
Where [1] appears, read: Thailand/16681/1984, Concentration 25.0 uM, Number of replicates 1.0.

Regarding `CN(C)Cc1cc(C(=O)Nc2cc(Cl)cc(C(=O)NC(C)(C)CO)c2)ccn1`, the inhibition was -0.805% (Thailand/16681/1984, Concentration 49.5 uM, Number of replicates 2.0, Standard deviation 0.8373879793632091 %); -0.768% (Thailand/16681/1984, Concentration 99.01 uM, Number of replicates 2.0, Standard deviation 1.3878191722501325 %); -0.077% (Thailand/16681/1984, Concentration 198.0 uM, Number of replicates 2.0, Standard deviation 1.150645337077672 %).

Consider `O=Cc1ccc(N2CCC(C(=O)N3CCOCC3)CC2)cc1`, for which the inhibition under setting [1] was found to be 13.3%.

Take `O=C(/C=C/c1ccccc1)C(=O)N1CCN(CCc2ccccc2)CC1`: the inhibition is, setting by setting: (Thailand/16681/1984, Concentration 49.5 uM, Number of replicates 2.0, Standard deviation 1.1058163895680901 %) -0.075%; (Thailand/16681/1984, Concentration 99.01 uM, Number of replicates 2.0, Standard deviation 1.051850300329286 %) 3.22%; (Thailand/16681/1984, Concentration 198.0 uM, Number of replicates 2.0, Standard deviation 0.9821847629012651 %) 9.52%.

Take `NCc1ccc(/C=C/C(=O)C(=O)N2CCOCC2)cc1`: the inhibition is, setting by setting: (Thailand/16681/1984, Concentration 49.5 uM, Number of replicates 2.0, Standard deviation 0.4887874545992688 %) 28.7%; (Thailand/16681/1984, Concentration 99.01 uM, Number of replicates 2.0, Standard deviation 0.17235835687354284 %) 48.5%; (Thailand/16681/1984, Concentration 198.0 uM, Number of replicates 2.0, Standard deviation 0.3206181572929207 %) 70.2%.

For `O=C(/C=C/c1ccc(N2CCNCC2)cc1)C(=O)N1CCOCC1`, the inhibition was 1.52% (Thailand/16681/1984, Concentration 49.5 uM, Number of replicates 2.0, Standard deviation 1.4144964098734516 %); 5.18% (Thailand/16681/1984, Concentration 99.01 uM, Number of replicates 2.0, Standard deviation 0.4568300281843685 %); 13.3% (Thailand/16681/1984, Concentration 198.0 uM, Number of replicates 2.0, Standard deviation 1.1436463049734074 %).

For `CC(=O)N1CCC(N(C)C(=O)C2CCN(c3ccc(C=O)cc3)CC2)CC1`, the inhibition under setting [1] came to 10.9%.

With `O=Cc1ccc(N2CCC(C(=O)N3CCN(CCc4ccccc4)CC3)CC2)cc1`, under setting [1], the inhibition worked out at 33%.

With `CN(C)c1ccc(/C=C/C(=O)C(=O)N2CCOCC2)cc1`, the inhibition came out at 37.9% (Thailand/16681/1984, Concentration 49.5 uM, Number of replicates 2.0, Standard deviation 1.4993650320557768 %); 59.5% (Thailand/16681/1984, Concentration 99.01 uM, Number of replicates 2.0, Standard deviation 1.3662996762867583 %); 78.8% (Thailand/16681/1984, Concentration 198.0 uM, Number of replicates 2.0, Standard deviation 0.7538742729933879 %).

With `Nc1ccc(/C=C/C(=O)C(=O)N2CCN(CCc3ccccc3)CC2)cc1`, the inhibition was 23.4% (Thailand/16681/1984, Concentration 49.5 uM, Number of replicates 2.0, Standard deviation 0.14046836541625998 %); 40.1% (Thailand/16681/1984, Concentration 99.01 uM, Number of replicates 2.0, Standard deviation 0.26272659487750905 %); 60.1% (Thailand/16681/1984, Concentration 198.0 uM, Number of replicates 2.0, Standard deviation 0.8058693227147314 %).

Regarding `CN(Cc1ccc(N2CCOCC2)cc1)C(=O)C1CCN(c2ccc(C=O)cc2)CC1`, the inhibition under setting [1] was determined as 13.2%.

For `CNC(=O)c1cc(Cl)ccc1NS(=O)(=O)c1[nH]ncc1C(=O)OC`, the inhibition is, setting by setting: (Thailand/16681/1984, Concentration 49.5 uM, Number of replicates 2.0, Standard deviation 1.242021000664882 %) -1.06%; (Thailand/16681/1984, Concentration 99.01 uM, Number of replicates 2.0, Standard deviation 0.08117786480507469 %) 0.923%; (Thailand/16681/1984, Concentration 198.0 uM, Number of replicates 2.0, Standard deviation 0.003820190349027435 %) 2.41%.

For the molecule `COc1cc(Cl)c(C)cc1NC(=O)C1CCN(c2ccc(C=O)cc2)CC1`, the inhibition under setting [1] is 13.9%.

Turning to `CC(C)(CNC(=O)C1CCN(c2ccc(C=O)cc2)CC1)c1cccc(Cl)c1`, the inhibition under setting [1] worked out at 10.4%.

Consider `N[C@H]1C[C@H](CNC(=O)[C@@H](NC(=O)OCc2ccccc2)c2ccc(OCc3ccccc3)cc2)C1`, for which the inhibition is -7.81% (Thailand/16681/1984, Concentration 49.5 uM, Number of replicates 2.0, Standard deviation 4.035148717327061 %); -5.23% (Thailand/16681/1984, Concentration 99.01 uM, Number of replicates 2.0, Standard deviation 3.6381547385610027 %); 9.08% (Thailand/16681/1984, Concentration 198.0 uM, Number of replicates 2.0, Standard deviation 2.7035240962471856 %).

Regarding `O=Cc1ccc(N2CCC(C(=O)NC3C4CC5CC(C4)CC3C5)CC2)cc1` (stereo unspecified), the inhibition under setting [1] is 6.37%.

As to `CN(Cc1cccc2ccccc12)C(=O)C1CCN(c2ccc(C=O)cc2)CC1`, the inhibition under setting [1] turned out to be 11.3%.

Turning to `Cc1c(C2CCNCC2)cnn1Cc1nnc(-c2ccccc2)o1`, the inhibition reads like this: (Thailand/16681/1984, Concentration 49.5 uM, Number of replicates 2.0, Standard deviation 2.3622904402078886 %) -2.18%; (Thailand/16681/1984, Concentration 99.01 uM, Number of replicates 2.0, Standard deviation 1.8884466143634908 %) -1.86%; (Thailand/16681/1984, Concentration 198.0 uM, Number of replicates 2.0, Standard deviation 1.0159128732525171 %) -0.491%.

`Cc1cccc(NC(=O)CNC(=O)C2CCN(c3ccc(C=O)cc3)CC2)c1C`: the inhibition under setting [1] amounted to 13%.

With `Cc1cc(CO)c2cccc(NC(=O)[C@@H](N)CC(N)=O)c2n1`, the inhibition is -3.67% (Thailand/16681/1984, Concentration 49.95 uM, Number of replicates 2.0, Standard deviation 1.8295341709834483 %) and -1.2% (Thailand/16681/1984, Concentration 99.9 uM, Number of replicates 2.0, Standard deviation 6.049352845396267 %).

For `Cc1cc(CO)c2cccc(NC(=O)CCN)c2n1`, the inhibition was 28.7% (Thailand/16681/1984, Concentration 49.95 uM, Number of replicates 2.0, Standard deviation 0.675365146636023 %) and 91.2% (Thailand/16681/1984, Concentration 99.9 uM, Number of replicates 2.0, Standard deviation 0.4014376052982588 %).

Turning to `Cc1cc(CO)c2cccc(CC(=O)Nc3cc(O)[nH]n3)c2n1`, the inhibition (Thailand/16681/1984, Concentration 49.95 uM, Number of replicates 2.0, Standard deviation 0.30186854167697036 %) was 9.85% and the inhibition (Thailand/16681/1984, Concentration 99.9 uM, Number of replicates 2.0, Standard deviation 0.4943454438060974 %) was found to be 27.1%.

Turning to `Cc1cc(CO)c2cccc(NC(=O)[C@@H](N)CCN)c2n1`, the inhibition by setting is: (Thailand/16681/1984, Concentration 49.95 uM, Number of replicates 2.0, Standard deviation 3.3658560886244877 %) -1.14%; (Thailand/16681/1984, Concentration 99.9 uM, Number of replicates 2.0, Standard deviation 3.0766976877592507 %) -5.81%.

Consider `Cc1cc(CO)c2cccc(NC(=O)COc3cccc(CN)c3)c2n1`, for which the inhibition turned out to be 9.18% (Thailand/16681/1984, Concentration 49.95 uM, Number of replicates 2.0, Standard deviation 1.546456211659181 %) and 7.18% (Thailand/16681/1984, Concentration 99.9 uM, Number of replicates 2.0, Standard deviation 0.8863913825569767 %).

In general, inhibition refers to the change of the read-out against control, counted positive when it falls.
